This is an account of results in PubChem BioAssay.

Assay [1] is described as follows: growth inhibition of DIPG glioma cells, dose response, cell-based, SU-DIPG-XVII, MIPE5.0, CellTiter-Glo, qHTS (AID 1347060).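 On AC50: cells exposed to compound for 48 hours before viability readout.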 The following applies: SU-DIPG-XVII viability, CellTiter-Glo ATP luminescence.
The nature of assay [2]: growth inhibition of DIPG glioma cells, dose response, cell-based, SU-DIPG-XIII, MIPE5.0, CellTiter-Glo, qHTS (AID 1347064; cut-off not given, nearly all actives have AC50 up to about 23 µM;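 on AC50: cells exposed to compound for 48 hours before the viability read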). Conditions: SU-DIPG-XIII viability, CellTiter-Glo ATP luminescence.
Assay [3] can be described thus: viability loss in pontine glioma line – cell-based, SU-DIPG-XXV, MIPE5.0, CellTiter-Glo, qHTS, dose response (AID 1347065).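 Further: cells exposed to compound for 48 hours before ATP readout.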 The following applies: CellTiter-Glo ATP luminescence. In general terms: ATP-based viability assays read luminescence as a measure of living cells.
A short description of assay [4]: JHH-DIPG-1 glioma cell viability, MIPE5.0 library, CellTiter-Glo luminescence, qHTS (AID 1347067).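 Further: cells exposed to compound for 48 hours before readout.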 Conditions: JHH-DIPG-1 glioma viability, CellTiter-Glo ATP luminescence.
Assay [5] in a line: SU-DIPG-XXV glioma cell viability, MIPE5.0 library, qHTS (AID 1347068; cut-off not given, nearly all actives have IC50 up to about 30 µM;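 on IC50: cells exposed to compound for 48 hours before viability readout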). In general terms: In qHTS, concentration-response curves come from the screen itself.

Records with an inconclusive call do not appear. The source made the active and inactive calls. Unless noted, cut-off not given; nearly all actives show AC50 up to about 26 µM.

By AC50 is commonly meant the concentration at which the activity in the assay is half-maximal. As a reminder, the IC50 is the concentration that inhibits the measured activity by half.

For `CC(C)(C)C(=O)CN1C(=O)[C@H](NC(=O)Nc2cccc(C(=O)O)c2)CN(C2CCCCC2)c2ccccc21`, the compound was called inactive in assay [1], in assay [2], in assay [3], in assay [4] and in assay [5].
As for `CC(C)c1c(-c2ccccc2)nc2c(C#N)c[nH]n2c1=O`, the compound was classed as inactive in assay [1], in assay [2], in assay [3], in assay [4] and in assay [5].
Turning to `C[C@@H]1N=C(N)NC(N(C)C)=N1`, the compound was classed as inactive in assay [1], in assay [2], in assay [3], in assay [4] and in assay [5].
In the case of `CN1CCN(c2ccc(Nc3ncc4cc(C#N)c(=O)n(C5CCCC5)c4n3)cc2)CC1`, the AC50 in assay [1] was 3.72 µM (active); in assay [2], 8.33 µM (active); in assay [3], 5.25 µM (active); in assay [4], 10.5 µM (active). In assay [5], the IC50 is 4.17 µM (active).
The matching figures for `CC(=O)c1cnc2ccc(-c3cc(Cl)c(O)c(Cl)c3)nc2c1NC1CCC(CN(C)C)CC1` (stereo not given): 0.191 µM (active), 0.171 µM (active), 0.121 µM (active), 0.303 µM (active) and 0.191 µM (active).
With `COC(=O)Nc1cc(Nc2cc(NC3CC3)c3ncc(C#N)n3n2)c(Cl)c(N2CCN(C)CC2)c1`, the AC50 in assay [1] was 5.25 µM (active); in assay [2] it was 3.72 µM (active); in assay [3] it was 2.63 µM (active); in assay [4], 2.95 µM (active). In addition, the IC50 in assay [5] is 23.5 µM (active).
`O=C(O)CNC(=O)c1ncc(-c2cccc(Cl)c2)cc1O`: the outcome in assay [1], in assay [2], in assay [3], in assay [4] and in assay [5] was inactive.
As for `C[C@H]1CN(C[C@H](Cc2ccccc2)C(=O)NCC(=O)O)CC[C@@]1(C)c1cccc(O)c1`, the compound was classed as inactive in assay [1], in assay [2], in assay [3], in assay [4] and in assay [5].
As for `C=CC(=O)Nc1cccc(Oc2nc(Nc3ccc(N4CCN(C)CC4)cc3)nc3ccsc23)c1`, the AC50 was 8.33 µM (active) in assay [1], 13.2 µM (active) in assay [2], 9.34 µM (active) in assay [3] and 10.5 µM (active) in assay [4]. The IC50 in assay [5] was 0.59 µM (active).
`O=C(NO)c1ccc(C2=Nc3ccccc3Oc3ccccc32)cc1`: the AC50 in assay [1] is 10.5 µM (active); in assay [2], 5.25 µM (active); in assay [3], 7.42 µM (active); in assay [4] it was 11.8 µM (active). In assay [5], the IC50 was 14.8 µM (active).
For `N#Cc1ccnc(Nc2cc(C3CCN(C4COC4)CC3)cc(N3CCC(F)(F)C3)n2)c1`, the AC50 in assay [1] is 2.63 µM (active); in assay [2] it was 5.25 µM (active); in assay [3], 1.48 µM (active); in assay [4], 5.9 µM (active). The IC50 in assay [5] was 11.8 µM (active).
The like results for `CCNC(=O)C#Cc1ccc2c(C(=Nc3ccc(CN(C)C)cc3)c3ccccc3)c(O)[nH]c2c1` were, in that order, 0.162 µM (active), 0.574 µM (active), 0.0723 µM (active), 0.288 µM (active) and 0.811 µM (active).
As for `CC(C)c1c2cc(-c3ccnc(NC4CCC(NC5CCOCC5)CC4)n3)ccc2nn1C` (stereo not given), the AC50 in assay [1] was 0.417 µM (active); in assay [2] it was 0.372 µM (active); in assay [3], 0.468 µM (active); in assay [4], 0.417 µM (active). The IC50 in assay [5] is 0.525 µM (active).
Regarding `OC1CCC([C@H](O)C[C@H]2c3c(F)cccc3-c3cncn32)CC1` (stereo not given in full), the compound was classed as inactive in assay [1], in assay [2], in assay [3], in assay [4] and in assay [5].
On to `CNC(=O)c1ccc(Nc2ncc(C(F)(F)F)c(NCc3nccnc3N(C)S(C)(=O)=O)n2)cc1`, for which the AC50 is 4.68 µM (active) in assay [1], 5.25 µM (active) in assay [2], 3.72 µM (active) in assay [3] and 4.68 µM (active) in assay [4]. Further, the IC50 in assay [5] is 2.35 µM (active).
For the compound `C[C@H](CN(C)C)Oc1nc(Nc2cc3cccc(Cl)c3cn2)cnc1C#N`, the AC50 in assay [1] was 16.6 µM (active); in assay [2] it was 13.2 µM (active); in assay [3], 16.6 µM (active); in assay [4] it was 8.33 µM (active). The compound was classed as inactive in assay [5].
On to `C=C1C(=O)O[C@@H]2[C@H]3C(C)=CC[C@@]34O[C@@]4(C)CC[C@@H]12`, for which the AC50 in assay [1] is 11.8 µM (active); in assay [2], 11.8 µM (active); in assay [3], 9.34 µM (active); in assay [4], 8.33 µM (active). Also, in assay [5], the IC50 is 20.9 µM (active).
Consider `Cc1cn(CCN2CCN(c3ccccc3-c3cc(C#N)cc(C(=O)NCCCN4CCCC4)c3)CC2)c2ccccc12`, for which the AC50 was 8.33 µM (active) in assay [1], 10.5 µM (active) in assay [2], 7.42 µM (active) in assay [3] and 8.33 µM (active) in assay [4]. The IC50 in assay [5] is 7.42 µM (active).
With `CN1CCN(c2ccc3nc(-c4cc(C(C)(C)C)c(OCCCC(=O)NCCCN=[N+]=[N-])c(C(C)(C)C)c4)[nH]c3c2)CC1`, the AC50 in assay [1] is 10.5 µM (active); in assay [2] it was 13.2 µM (active); in assay [3], 7.42 µM (active); in assay [4] it was 11.8 µM (active). The IC50 in assay [5] was 9.34 µM (active).
Consider `CN[C@@H]1[C@@H](O)[C@@H](O[C@@H]2[C@@H](O)[C@H](O[C@H]3O[C@H](CN)[C@@H](O)[C@H](O)[C@H]3O)[C@@H](N)C[C@H]2NC(=O)C(O)CN)OC[C@]1(C)O` (stereo not given in full), for which the call in assay [1], in assay [2], in assay [3], in assay [4] and in assay [5] was inactive.
As to `O=C(O)CNC(=O)c1nc(Cl)c2ccccc2c1O`, the compound was classed as inactive in assay [1], in assay [2], in assay [3], in assay [4] and in assay [5].
